Bioassay records deposited in PubChem by National Center for Advancing Translational Sciences (NCATS).
GLP-1R agonist: qHTS of GLP-1 Receptor Agonists; Potency, µM (top dose mostly 45.6 µM), hits mostly activators; HEK293 GLP-1R CRE-luciferase, luminescence, 4-6 h; cells express a hypersensitive GLP-1R form; 380,000 tested, 0.007% active
Target sequence (P43220 whole entry, looked up): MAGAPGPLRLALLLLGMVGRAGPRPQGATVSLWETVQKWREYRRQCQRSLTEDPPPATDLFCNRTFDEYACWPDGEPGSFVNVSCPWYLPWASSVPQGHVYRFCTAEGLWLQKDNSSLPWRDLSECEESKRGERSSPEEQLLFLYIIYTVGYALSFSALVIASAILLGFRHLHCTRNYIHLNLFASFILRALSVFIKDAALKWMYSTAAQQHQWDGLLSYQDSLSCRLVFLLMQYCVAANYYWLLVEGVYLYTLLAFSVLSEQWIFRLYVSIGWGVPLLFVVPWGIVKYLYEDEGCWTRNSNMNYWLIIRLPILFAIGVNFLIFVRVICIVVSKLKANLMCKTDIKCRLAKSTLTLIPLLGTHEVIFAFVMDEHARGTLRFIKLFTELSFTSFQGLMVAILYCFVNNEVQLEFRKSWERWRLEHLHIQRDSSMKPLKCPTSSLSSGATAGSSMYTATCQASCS
D3 ag: qHTS of D3 Dopamine Receptor Agonist: qHTS; AID 652048, 2013; max activation, %; 410,000 tested, 0.58% active; D(3) dopamine receptor (Homo sapiens), P35462; D3R DiscoveRx beta-arrestin cells, luminescence, 90 min; in the data active = max activation above about 30%
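Cells at 1500/well, incubated overnight, then treated with pinned compounds (dopamine as control) for 90 min at 37 degrees C. DiscoveRx reagent added for 30 - 60 minutes at room temperature; luminescence read.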
D3 antag: qHTS of D3 Dopamine Receptor Antagonist: qHTS; D3R cells, DiscoveRx beta-arrestin luminescence, antagonist mode; hits give low values; max response, negative = inhibition, %; 360,000 tested, 2.5% active; AID 652054, 2013; in the data active = max response below about -50%; inconclusive = no clear call, values can overlap the other calls
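Cells plated overnight at 1500 cells/well, then exposed to library compounds with dopamine controls for 90 minutes at 37 degrees C. DiscoveRx reagent added for 30–60 minutes at room temperature; luminescence read, quantitative HTS format.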
GLP1R inv ag: qHTS of GLP-1 Receptor Inverse Agonists (Inhibition Mode). Glucagon-like peptide 1 receptor (Homo sapiens), P43220. HEK293 GLP-1R CRE-luciferase, luminescence, 24 h; GLP-1R form is constitutively active. Potency, µM (titrated, usually from 38.3 µM), actives largely listed as inhibitors. 410,000 tested, 1.6% active. AID 624417, 2012; also: nearly all actives have a fitted effect of over 55% in size
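Using stably transfected HEK293 (constitutively active GLP-1R, cAMP-luciferase reporter), compounds were incubated 24 hr and luciferase measured by luminescence.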
Of the large screens only hits and unclear results are named; the others gave an inactive call. Only some compounds are listed: those with a hit (about 4.3% of all), similar ones and a draw of the others. Unless noted, calls follow the shape of the dose curve; as a rule, active = well fitted curve in the direction sought with a large enough effect; inconclusive = small, poorly fitted or top-dose-only effect, or another doubt; inactive = no such curve, though single readings can be large; an effect the other way counts as inactive or inconclusive.

CCCCS/C(=C(/C#N)C(N)=O)c1cc2c([nH]1)CCCC2	D3 antag -74.2, GLP1R inv ag inconclusive
c1ccc(CNCCNCc2ccccc2)cc1	none (no result: D3 antag, GLP1R inv ag)
N#Cc1nc(COc2ccc(Br)cc2)oc1N1CCN(Cc2ccccc2)CC1	GLP1R inv ag inconclusive
CCN1CCN(c2cc(C)c3cc(NC(=O)c4cncc(Br)c4)ccc3n2)CC1	D3 antag -69.4, GLP1R inv ag inconclusive
Cc1ccc(N(C)S(=O)(=O)c2cccc(C(=O)NCC(c3ccco3)N3CCCC3)c2)cc1 (stereo not given)	D3 antag -69, GLP1R inv ag 10µM
C/C=C/c1ccc(OCCCNC(C)CC)c(OC)c1 (stereo not given)	D3 antag inconclusive, GLP1R inv ag inconclusive
O=C(NC1CCCCC1)C(c1ccc(C(F)(F)F)cc1)n1c(=O)c(-c2cc3ccccc3[nH]2)nc2ccccc21 (stereo not given)	GLP1R inv ag 2.5µM (no result: GLP-1R agonist)
COc1ccc2c(COC(=O)c3cccc(S(=O)(=O)NCC(C)C)c3)cc(=O)oc2c1	D3 ag 32, GLP1R inv ag inconclusive
CC(=O)Nc1cc(C(=O)Nc2ccc3c(c2)N(C)C(=O)c2ccccc2S3)ccc1C	GLP1R inv ag inconclusive (no result: GLP-1R agonist, D3 antag)
COc1ccccc1C1CCN(Cc2ccc(Cl)c(Cl)c2)CC1	D3 antag -79
O=C(Nc1ccccc1Cl)c1c(F)c(F)c(F)c(F)c1F	D3 antag -62
CN(C(=O)c1ccc2c(Cl)c3c(nc2c1)CCC3)c1ccccc1F	none (no result: D3 antag)
COc1cc(C(=O)Nc2sc3c(c2C(N)=O)CCC(C)C3)cc(OC)c1OC (stereo not given)	none (no result: GLP-1R agonist, D3 antag)
CC(C)(C)Cc1c(-c2ccc(Br)cc2)nc2ccc(Br)cn12	GLP1R inv ag inconclusive
COc1ccc(C(=O)NC(=S)Nc2ccccc2N2CCCCC2)cc1[N+](=O)[O-]	GLP1R inv ag 1.1µM
CC(=O)N1CCCc2cc(S(=O)(=O)N3CCC(C(=O)NCc4ccccc4Cl)CC3)ccc21	none (no result: GLP-1R agonist, D3 antag)
Cn1c(=O)c2c(SCC(=O)Nc3ccc(F)cc3F)nc(C3CCCC3)nc2n(C)c1=O	none (no result: GLP-1R agonist, D3 antag)
CCOC(=O)C1(Cc2cccc(Cl)c2)CCCN(C(=O)c2occc2C)C1 (stereo not given)	GLP1R inv ag 11µM
CC(C)(C)n1nnnc1C(C1CC1)N1CCN(C/C=C/c2ccccc2)CC1 (stereo not given)	D3 antag inconclusive
CCOC(=O)/C(=N/Nc1ccc(Br)cc1)N1CC(C)OC(C)C1 (stereo not given)	GLP1R inv ag 2.5µM
Cc1cc(C(=O)N/N=C/c2ccc(OCc3ccccc3)cc2)c(C)o1	GLP1R inv ag 11.2µM
Cc1ccc(C(=O)c2coc3ccc(O)c(Cl)c23)cc1	GLP1R inv ag inconclusive
COc1cc2c(cc1OC)CN(C1CCC(C(C)(C)C)CC1)CC2 (stereo not given)	D3 antag -88.1, GLP1R inv ag inconclusive
CN(C)CCN(C(=O)c1ccc2ccccc2c1)c1nc2ccc(Br)cc2s1	D3 antag -54.9
CCOC(=O)C1(CCCc2ccccc2)CCN(C(=O)Cc2nonc2C)CC1	GLP1R inv ag 11µM
O=C(CSc1nc2ccccc2n1Cc1ccc(F)c(Cl)c1)N1CCN(c2ccc(F)cc2)CC1	none (no result: GLP-1R agonist, D3 antag)
Cc1ccc(Nc2nc(-c3ccc(S(=O)(=O)N4CCCC4)cc3)cs2)cc1C	GLP1R inv ag inconclusive
COc1ccc(NC(=O)C2=C(C)Nc3ncnn3C2c2cccn2C)cc1 (stereo not given)	none (no result: D3 antag)
CCOc1ccccc1NS(=O)(=O)c1ccc2c(c1)CC(C)N2C(=O)C1CCC1 (stereo not given)	GLP1R inv ag inconclusive (no result: GLP-1R agonist, D3 antag)
Cc1cc(NC(=O)c2ccc(Br)o2)cc(-c2nc3ccccc3o2)c1O	none (no result: D3 antag)
COc1ccc(CC(=O)NC(C)c2nnc(SCC(=O)c3ccc(Br)cc3)n2C)cc1 (stereo not given)	D3 antag -56
Cc1ccc(S(=O)(=O)/N=C2\C=C(NS(=O)(=O)c3ccccc3)C(=O)c3ccccc32)cc1	none
CC(C)CC(=O)Nc1ccc(C(=O)COC(=O)C2=COCCO2)cc1	none
CC(=O)NCCOc1cccc2ccccc12	none
CCCOc1ccc(C(=O)Nc2nonc2-c2ccc(OCC)cc2)cc1	none (no result: GLP-1R agonist, D3 antag)
O=C(NC(c1ccccc1)c1ccc2ccccc2n1)C1CCN(Cc2ccc(Oc3ccccc3)cc2)CC1 (stereo not given)	D3 antag inconclusive, GLP1R inv ag inconclusive
c1ccc(OCCOCCN2CCN(C(c3ccccc3)c3ccccc3)CC2)cc1	D3 antag -78, GLP1R inv ag 7.1µM
Cc1cccc(Cn2cc(S(=O)(=O)c3cccc(Cl)c3)c(=O)c3cc(F)c(N4CCOCC4)cc32)c1	none (no result: GLP-1R agonist, D3 antag)
CN(C)S(=O)(=O)c1ccc2c(c1)N(CC(=O)N1CCC(C(N)=O)CC1)CCS2	none (no result: D3 antag)
Cc1cc(C(=O)C(=O)Nc2nnc(C(C)C)s2)c(C)n1-c1ccccc1	none (no result: GLP-1R agonist, D3 antag)
Cc1ccc(CSc2cn(CC(=O)N3CCCCCC3)c3ccccc23)cc1	GLP1R inv ag 10µM (no result: GLP-1R agonist, D3 antag)
Cc1ccc2ccc(C(Nc3cccc(C(F)(F)F)c3)c3cccnc3)c(O)c2n1 (stereo not given)	D3 antag -127.5
Cc1ccc(CNC(=O)CCc2ccc(S(=O)(=O)NCC(C)C)cc2)cc1	D3 antag -51, GLP1R inv ag inconclusive
Cc1ccc(S(=O)(=O)N2CCN(C(=O)CSc3ncc(C(F)(F)F)cc3Cl)CC2)cc1	GLP1R inv ag 10µM
CSc1ccc(-c2nc3cccc(C)n3c2Nc2ccc3c(c2)OCO3)cc1	GLP1R inv ag 10µM (no result: GLP-1R agonist, D3 antag)
CC1(Cc2cccc(C(N)=O)c2)C(=O)Nc2c(Cl)cccc21 (stereo not given)	none
CCn1c2ccccc2c2cc(CN3CCN(Cc4ccc(OC)c(OC)c4)CC3)ccc21	GLP1R inv ag inconclusive (no result: GLP-1R agonist, D3 antag)
COc1ccc(-c2nc3ccccc3n2Cc2ccc(C(C)C)cc2)cc1	GLP1R inv ag 10µM (no result: D3 antag)
CC(C)c1nc2ccc(C(=O)NCCCN3CCN(c4cccc(Cl)c4)CC3)cc2o1	GLP1R inv ag 10µM (no result: GLP-1R agonist, D3 antag)
Cc1ccc(C)c(NC(=O)Cn2cc(C(=O)c3cccs3)c3ccccc32)c1	GLP1R inv ag inconclusive (no result: GLP-1R agonist, D3 antag)
COc1ccc(-c2c(-c3ccccc3OC)sc3ccccc23)cc1C=O	D3 antag -59.6, GLP1R inv ag inconclusive
CN1C(=O)/C(=C/c2ccc(O)c([N+](=O)[O-])c2)NC1=S	D3 antag -74
O=C(O)c1ccc(Nc2nc3ccccc3nc2NS(=O)(=O)c2cccs2)cc1	none
O=c1oc2ccccc2c(Nc2ccccc2O)c1[N+](=O)[O-]	D3 antag inconclusive
COc1ccccc1N1CCN(C(=O)c2ccc3[nH]c4c(c3c2)CCCC4)CC1	D3 antag inconclusive, GLP1R inv ag 10µM
COC(=O)N/N=C/c1cn(CCCOc2ccccc2)c2ccccc12	GLP1R inv ag 10µM
CCC1(CC)NC(=O)N(CC(=O)OCc2nc3cc(C(=O)OC)ccc3c(=O)[nH]2)C1=O	none
